Screening results (PubChem BioAssay)
Shiga toxin inh: Shiga toxin inhibition; Vero cells, Shiga toxin protein synthesis inhibition reporter; inhibition, % at 38.7 µM; hit rate 9.2% among 290,000; in the data active = inhibition mostly above about 28%, no sharp cut-off; inactive = mostly below about 43%; note: 0% is about no effect
Pf growth 96h: P. falciparum growth inhibition at 96 hour, primary screen for plastid delayed-death inhibitors; P. falciparum luciferase reporter growth, 96 h; Potency, µM (top dose mostly 28.7 µM), inactives show at the top dose activity change, negative = inhibition, actives largely listed as inhibitors; hit rate 6.9% among 320,000; note: potency is the fitted concentration of half-maximal effect; % is set by controls: 0 for no effect and ±100 for the full control effect
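Two-generation exposure (96 h) targets delayed-death phenotype. Reporter parasites carrying integrated firefly luciferase, in red cells at 2% hematocrit and 0.05% parasitemia final, kept at 37 C, 5% CO2; luminescence loss indicates inhibition.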
CHX counter: counter-screen hit for Shiga toxin inhibitors, cycloheximide | AID 2314 | max response, % | hit rate 12% among 300,000 | cell reporter, cycloheximide protein synthesis inhibition counterscreen; in the data active = max response mostly above about 13%, no sharp cut-off; inactive = mostly below about 14%; note: read at 38.3 µM for the half of the compounds with a filed dose; 0% is about no effect
NS1 function inh: inhibitors of influenza NS1 protein function | hit rate 0.4% among 270,000 | Potency, µM (highest dose often 46.1 µM), inactives show at the top dose activity, positive = more growth | AID 2326; calls by dose curve; note: potency is the fitted concentration of half-maximal effect; actives are rising curves; nearly all actives have a fitted effect of over 50% in size
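Read-out: OD600 growth recovery of NS1-expressing budding yeast. Cells grown overnight at 30C in -URA glucose medium, washed, resuspended and diluted 1:100 in 2% galactose assay medium, pH 6.0. Same strain lacking NS1 served as positive control.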
SARS PLpro yeast: SARS-CoV PLP inhibition in yeast. S. cerevisiae expressing SARS-CoV PLpro, growth rescue. Potency, µM (highest dose often 32.9 µM), for the others: at the top dose activity, positive = growth rescue, most hits filed as activators. hit rate 0.19% among 330,000; calls by dose curve; note: potency is the fitted concentration of half-maximal effect; 0% is about no effect; nearly all actives have a fitted effect of over 55% in size
Pf growth 48h: inhibits P. falciparum growth in the first generation, 48 h; AID 504832; P. falciparum luciferase growth in erythrocytes, 48 h; hit rate 5.9% among 310,000; Potency, µM (doses to about 28.7 µM), for the others: at the top dose activity change, negative = inhibition, hits mostly inhibitors; note: potency is the fitted concentration of half-maximal effect; % is set by controls: 0 for no effect and ±100 for the full control effect
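Parasite viability was followed by luminescence of a genomically integrated firefly luciferase. Cultures held 0.1% parasitemia at 2% hematocrit (final), incubated under 5% CO2 at 37 C.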
* marks the source's active call; other numbers are inactive results. Shown are actives, neighbours in structure and some others; about 21% of the full set was active somewhere. Unless noted, calls come from the whole dose curve; as a rule, active = well fitted inhibition curve with a large enough effect; inconclusive = small, poorly fitted or top-dose-only effect, or another doubt; inactive = no such curve, though single readings can be large or run the other way.

What do the screens show for `C=CCN=C1CCCc2c1[nH]c1ccc(C)cc21`?
Shiga toxin inh: 50.1*; Pf growth 96h: 12.3%; CHX counter: 30.1*; SARS PLpro yeast: -9.7%; Pf growth 48h: 44.6%

What do the screens show for `COc1ccc(NC(=S)NC(=O)c2ccc3c(c2)OCCO3)cc1`?
SARS PLpro yeast: 0.2%

What do the screens show for `COc1ccc(Cc2nnc(NC(=O)c3ccccc3C)s2)cc1`?
Shiga toxin inh: 5.2; Pf growth 96h: 2.08µM*; CHX counter: 10.1; NS1 function inh: -7.1%; SARS PLpro yeast: -2.4%; Pf growth 48h: 33.9%

Results for COc1ccc(C(=O)OCc2ccccc2F)cc1S(=O)(=O)N1CCCC1 ?
Pf growth 96h: 13.1µM*; SARS PLpro yeast: -4.7%; Pf growth 48h: 9.28µM*

Results for COc1ccc(CCNC(=O)c2ccc(N(C)S(=O)(=O)c3ccc(C)cc3)cc2)cc1 ?
Shiga toxin inh: -3.2; Pf growth 96h: 4.2%; CHX counter: -2.8; SARS PLpro yeast: -0.2%; Pf growth 48h: inconclusive

How did CCCNC(=O)COc1ccccc1[N+](=O)[O-] do in these assays?
Shiga toxin inh: 38.6; Pf growth 96h: 37.4%; CHX counter: 20.8; NS1 function inh: -3.9%; SARS PLpro yeast: 11.6%; Pf growth 48h: 35.5%

What do the screens show for `COc1ccc(N2CCN(CC(=O)c3ccc(Cl)cc3)CC2)cc1`?
Shiga toxin inh: -4.2; Pf growth 96h: inconclusive; CHX counter: 2.1; NS1 function inh: -1.5%; SARS PLpro yeast: -0.3%; Pf growth 48h: inconclusive

What do the screens show for `Cn1c(=O)c2c(nc(NCCNc3nc4c(c(=O)n(C)c(=O)n4C)n3C)n2C)n(C)c1=O`?
NS1 function inh: -5.4%

How did COc1ccc(NC2CCCN(C(=O)c3cc(C)nc4cc(F)ccc34)C2)cc1 (stereo not drawn) do in these assays?
Shiga toxin inh: -8.6; Pf growth 96h: -24.7%; CHX counter: -1.5; NS1 function inh: -5.5%; SARS PLpro yeast: 1.1%; Pf growth 48h: 4.0%

How did COc1ccc2oc(-c3ccco3)cc(=O)c2c1 do in these assays?
Shiga toxin inh: 68.2*; Pf growth 96h: inconclusive; CHX counter: 49.8*; NS1 function inh: -35.7%; SARS PLpro yeast: -5.8%; Pf growth 48h: 227.9%

Results for Cc1ccc(/C=N/NC(=O)c2ccc3nc[nH]c3c2)s1 ?
Shiga toxin inh: 41.8; Pf growth 96h: 25.7%; CHX counter: 21.3; SARS PLpro yeast: 3.1%; Pf growth 48h: 36.0%

How did Nn1c(SCc2c(F)cccc2F)nnc1-c1ccccn1 do in these assays?
Shiga toxin inh: 90.4*; Pf growth 96h: 171.6%; CHX counter: 31.6*; NS1 function inh: 3.2%; SARS PLpro yeast: 0.0%; Pf growth 48h: 90.4%

What do the screens show for `C#CCN(CC=C)C(=O)c1ccc(OC2CCN(S(=O)(=O)N(C)C)CC2)cc1`?
Shiga toxin inh: 62.3*; Pf growth 96h: inconclusive; CHX counter: 36.7*; NS1 function inh: 4.1%; SARS PLpro yeast: -1.0%; Pf growth 48h: 1.9%

What do the screens show for `CC(C)OC(=O)/C(=C/c1ccc2c(c1)c1ccccc1n2C)NC(=O)c1ccccc1`?
Shiga toxin inh: 53.0*; Pf growth 96h: inconclusive; CHX counter: 20.2*; NS1 function inh: 21.2%; SARS PLpro yeast: 5.8%; Pf growth 48h: inconclusive

How did COc1cc(OC)c(C2=NOC(C(=O)N3CCCc4ccccc43)C2)cc1Cl (stereo not drawn) do in these assays?
Shiga toxin inh: 1.1; Pf growth 96h: 8.28µM*; CHX counter: 4.9; NS1 function inh: -3.1%; SARS PLpro yeast: -2.3%

What do the screens show for `C=C(C)C1CC=C(C)/C(=N/NC(=S)Nc2ccccc2)C1` (stereo not drawn)?
Shiga toxin inh: 27.3; Pf growth 96h: 53.6%; CHX counter: 20.8*; NS1 function inh: -9.0%; SARS PLpro yeast: 10µM*; Pf growth 48h: 10.0%

How did O=C(NNS(=O)(=O)c1ccccc1[N+](=O)[O-])c1cccnc1 do in these assays?
Shiga toxin inh: 16.1; Pf growth 96h: inconclusive; CHX counter: -0.7; NS1 function inh: -4.8%; SARS PLpro yeast: 1.8%; Pf growth 48h: 56.0%

How did CCOc1ccccc1OCCCC(=O)Nc1cccc(S(=O)(=O)N2CCOCC2)c1 do in these assays?
Pf growth 96h: inconclusive; SARS PLpro yeast: 3.6%; Pf growth 48h: 13.1µM*

Results for CCn1c(=O)c(C(=O)CN(C)CC(=O)Nc2ccccc2Br)c(N)n(Cc2ccccc2)c1=O ?
Pf growth 96h: inconclusive; SARS PLpro yeast: 1.9%; Pf growth 48h: 10.4µM*

How did COc1ccc(-c2ccc(CCC(=O)O)n2-c2ccccc2OC)cc1 do in these assays?
Shiga toxin inh: -8.1; Pf growth 96h: 2.1%; CHX counter: 7.6; NS1 function inh: 22.1%; SARS PLpro yeast: 4.6%; Pf growth 48h: 24.1%

Results for O=C(Cn1ccc(NC(=O)OCc2ccccc2)nc1=O)NCC1CCCO1 (stereo not drawn) ?
Pf growth 96h: inconclusive; SARS PLpro yeast: 1.5%; Pf growth 48h: 12.3%

Results for CC(C)(C)C(=O)OCOC(=O)[C@@H]1N2C(=O)[C@@H](N=CN3CCCCCC3)[C@H]2SC1(C)C ?
Pf growth 96h: -3.0%; Pf growth 48h: -14.7%

How did CCOC(=O)C1CCN(C(=O)Nc2ccc3c(c2)nc(C)n3C)CC1 do in these assays?
Shiga toxin inh: 53.4*; Pf growth 96h: inconclusive; CHX counter: 49.1*; NS1 function inh: -20.7%; SARS PLpro yeast: 7.3%; Pf growth 48h: 347.9%

Results for Cc1ccc(C)c(NC(NC(=O)c2ccccn2)C(Cl)(Cl)Cl)c1 (stereo not drawn) ?
Shiga toxin inh: 2.5; Pf growth 96h: inconclusive; CHX counter: 1.1; NS1 function inh: 0.4%; SARS PLpro yeast: 1.5%; Pf growth 48h: -26.8%

What do the screens show for `COc1ccccc1Nc1c([N+](=O)[O-])cc(C)cc1[N+](=O)[O-]`?
Shiga toxin inh: 23.1; Pf growth 96h: 10.4µM*; CHX counter: -2.3; SARS PLpro yeast: 0.5%; Pf growth 48h: 4.4%

Results for Nc1c2nc(-c3ccccc3Cl)[nH]c(=O)c2nc(=O)n1-c1ccccc1 ?
Shiga toxin inh: 58.1*; Pf growth 96h: 71.0%; CHX counter: 22.5*; NS1 function inh: -4.5%; SARS PLpro yeast: 0.9%; Pf growth 48h: 30.9%

Results for CN(C(=O)COC(=O)COc1ccc(Cl)cc1)C1CCCCC1 ?
Shiga toxin inh: -10.7; Pf growth 96h: -15.2%; CHX counter: -4.4; NS1 function inh: -17.9%; SARS PLpro yeast: 1.3%; Pf growth 48h: 4.3%

Results for CC(C)(C)NCC(O)COc1ccccc1C1CCCC1 (stereo not drawn) ?
Pf growth 96h: 5.22µM*; Pf growth 48h: 2.62µM*
